Assay outcomes deposited in PubChem BioAssay by several laboratories.
A selection: hits, their analogues and other compounds. The true share with any hit is near 3.9%.
3CLpro inhibitor – SARS-CoV 3CLpro protease inhibition; P0C6X7; recombinant SARS-CoV 3CLpro, quenched FRET peptide cleavage; inhibition, % at 6 µM; 290,000 compounds, 0.14% hits; AID 1706; in the data active means inhibition above about 12%
BoNT-F LC inh – blocks Botulinum neurotoxin F light chain protease; Multiplex microsphere protease cleavage assay, flow cytometry; 360,000 compounds, 0.22% hits; inhibition, % at 10 µM; in the data active means inhibition above about 35%, passing the limit was not always enough; inconclusive means no clear call, values can overlap the other calls; further: plate controls were buffer without enzyme for full effect and enzyme alone for no effect
Autofluor counter – flagged as autofluorescent in microsphere protease counterscreen; 360,000 compounds, 3.1% hits; compound autofluorescence counterscreen, microsphere flow cytometry; stronger effect = higher value; fluorescence intensity (no concentration beside the values); in the data active means fluorescence intensity above about 16000; inconclusive means no clear call, values can overlap the other calls
BoNT A protease – inhibitors of Botulinum neurotoxin A light chain protease; multiplex microsphere protease substrate cleavage, flow cytometry; 360,000 compounds, 0.17% hits; inhibition, % at 10 µM; further: plate controls were buffer without enzyme for full effect and enzyme alone for no effect
Anthrax LF prot – blocks Bacillus anthracis lethal factor protease. multiplex microsphere protease cleavage assay, LF. 360,000 compounds, 0.12% hits. P15917. inhibition, % at 10 µM. AID 588501; further: plate controls were buffer without enzyme for full effect and enzyme alone for no effect
Target sequence (P15917 whole entry, looked up): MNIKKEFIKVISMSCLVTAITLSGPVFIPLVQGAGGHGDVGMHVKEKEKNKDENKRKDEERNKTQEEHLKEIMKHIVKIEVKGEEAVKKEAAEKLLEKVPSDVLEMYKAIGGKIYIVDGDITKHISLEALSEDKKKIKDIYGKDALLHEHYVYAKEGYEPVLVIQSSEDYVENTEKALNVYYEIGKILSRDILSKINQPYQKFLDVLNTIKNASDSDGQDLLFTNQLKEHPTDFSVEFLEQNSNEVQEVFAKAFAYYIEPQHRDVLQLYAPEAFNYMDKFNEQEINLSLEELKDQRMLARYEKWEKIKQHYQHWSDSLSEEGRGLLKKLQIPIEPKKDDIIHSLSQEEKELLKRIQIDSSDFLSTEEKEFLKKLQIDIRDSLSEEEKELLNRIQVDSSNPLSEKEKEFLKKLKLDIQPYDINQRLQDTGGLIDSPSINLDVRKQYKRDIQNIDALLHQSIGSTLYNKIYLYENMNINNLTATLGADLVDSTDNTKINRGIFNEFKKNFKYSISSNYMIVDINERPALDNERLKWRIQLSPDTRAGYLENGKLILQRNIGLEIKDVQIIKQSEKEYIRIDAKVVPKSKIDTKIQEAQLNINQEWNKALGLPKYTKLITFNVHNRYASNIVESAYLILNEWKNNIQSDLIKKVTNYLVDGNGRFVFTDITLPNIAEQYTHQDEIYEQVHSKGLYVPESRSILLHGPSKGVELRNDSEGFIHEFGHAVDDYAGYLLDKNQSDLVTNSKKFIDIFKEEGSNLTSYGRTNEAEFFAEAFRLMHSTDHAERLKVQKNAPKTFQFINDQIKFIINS
CCHFV vOTU inh – CCHFV vOTU protease inhibition; inhibition, % at 11.5 µM; 370,000 compounds, 0.55% hits; Pep-AMC fluorescence; in the data active means inhibition above about 30%; further: 0% = vehicle wells with enzyme and 100% = no enzyme wells
Active calls of the source: *. Unless noted, no stated cut-off is given here; in the data, active means inhibition above about 30%; inconclusive means no clear call, values can overlap the other calls; inactive means below that.

What do the screens show for `Cc1ccc(OCC(=O)N(Cc2nnc(-c3ccccc3Cl)o2)C2CC2)cc1C`?
BoNT-F LC inh: -7; Autofluor counter: 3788; BoNT A protease: 0; Anthrax LF prot: 2; CCHFV vOTU inh: -1

What do the screens show for `CCOC(=O)c1sc(NC(=O)CSc2nnc(C)s2)c(C(=O)OCC)c1C`?
3CLpro inhibitor: 0; BoNT-F LC inh: 2; Autofluor counter: 22787*; BoNT A protease: 1; Anthrax LF prot: 0; CCHFV vOTU inh: -11

How did CCn1c(C)cc2c(c1=O)C(c1ccccc1)C(C(=O)OC)=C(N)O2 (centres undefined) do in these assays?
3CLpro inhibitor: 2; BoNT-F LC inh: -1; Autofluor counter: 23918*; BoNT A protease: 0; Anthrax LF prot: 0; CCHFV vOTU inh: 3

Results for CC(C)(C)NC(=S)NCc1cccnc1 ?
3CLpro inhibitor: -2; BoNT-F LC inh: -2; Autofluor counter: 23776*; BoNT A protease: -2; Anthrax LF prot: -2; CCHFV vOTU inh: 4

Results for CC(=O)OC12CCCN(C1)/C(=C/c1cccnc1)C2 (centres undefined) ?
CCHFV vOTU inh: -4

Results for O=C(NCCN1CCC(n2c(=O)[nH]c3ccccc32)CC1)c1cccc(F)c1 ?
BoNT-F LC inh: -5; Autofluor counter: 5841; BoNT A protease: -1; Anthrax LF prot: -4; CCHFV vOTU inh: -3

How did COc1cccc2c1C(=O)C=C(C)C2=O do in these assays?
3CLpro inhibitor: 1; BoNT-F LC inh: 11; Autofluor counter: 9310; BoNT A protease: 3; Anthrax LF prot: 0; CCHFV vOTU inh: 4

How did Cc1c(N(C)S(=O)(=O)c2cccc(C(=O)NC(C)C)c2)c(=O)n(-c2ccccc2)n1C do in these assays?
3CLpro inhibitor: 5; BoNT-F LC inh: -3; Autofluor counter: 6453; BoNT A protease: -2; Anthrax LF prot: 0; CCHFV vOTU inh: 7

What do the screens show for `COc1ccccc1NC(=O)c1ccc2nc(-c3ccccc3)c(-c3ccccc3)nc2c1`?
3CLpro inhibitor: -1; BoNT-F LC inh: 2; Autofluor counter: 20872*; BoNT A protease: inconclusive; Anthrax LF prot: -5; CCHFV vOTU inh: -12

How did C=CCNC(=S)N/N=C(\C)c1ccccn1 do in these assays?
3CLpro inhibitor: 0; BoNT-F LC inh: -9; Autofluor counter: 16885*; BoNT A protease: -2; Anthrax LF prot: -2; CCHFV vOTU inh: -7

How did C=CCn1c(SCc2c(Cl)cccc2Cl)nnc1-c1cccc(C)c1 do in these assays?
CCHFV vOTU inh: 2

What do the screens show for `O=C(CCn1nnc2ccccc21)Nc1nnc(Cc2ccc(F)cc2)s1`?
3CLpro inhibitor: 2; BoNT-F LC inh: -4; Autofluor counter: 7478; BoNT A protease: inconclusive; Anthrax LF prot: inconclusive; CCHFV vOTU inh: 14

How did COc1ccc(OC)c(NC(=O)c2sc3nc(Cc4ccccc4)cc(C(F)(F)F)c3c2N)c1 do in these assays?
3CLpro inhibitor: 1; BoNT-F LC inh: 0; Autofluor counter: 20176*; BoNT A protease: 1; Anthrax LF prot: 1; CCHFV vOTU inh: -6

Results for Cc1ccc(C(=O)NCc2ccc(N3CCN(C(=O)OC(C)(C)C)CC3)cc2)cc1 ?
3CLpro inhibitor: 1; BoNT-F LC inh: -4; Autofluor counter: 23049*; BoNT A protease: inconclusive; Anthrax LF prot: -3; CCHFV vOTU inh: -2

Results for CCOc1ccc2nc(SCC(=O)Nc3cc(C)on3)c(C)cc2c1 ?
3CLpro inhibitor: 0; BoNT-F LC inh: 2; Autofluor counter: 2854; BoNT A protease: 1; Anthrax LF prot: 1; CCHFV vOTU inh: 2

What do the screens show for `c1ccc(-c2nnc3sc(-c4ccncc4)nn23)cc1`?
3CLpro inhibitor: 4; BoNT-F LC inh: -4; Autofluor counter: 9878; BoNT A protease: 0; Anthrax LF prot: -2; CCHFV vOTU inh: 2

Results for COCc1nnc(NC(=O)CSc2ccc(C)cc2)s1 ?
3CLpro inhibitor: 1; BoNT-F LC inh: -11; Autofluor counter: 9697; BoNT A protease: -1; Anthrax LF prot: -9; CCHFV vOTU inh: -2

What do the screens show for `CCOC(=O)NC(CC(=O)O)c1ccc(OC)c(OC)c1` (centres undefined)?
3CLpro inhibitor: -6; BoNT-F LC inh: -1; Autofluor counter: 16400*; BoNT A protease: 0; Anthrax LF prot: 0; CCHFV vOTU inh: -6

What do the screens show for `COCCNC(=O)c1cc2cc(Br)cc(OC)c2oc1=O`?
3CLpro inhibitor: 1; BoNT-F LC inh: -4; Autofluor counter: 21622*; BoNT A protease: inconclusive; Anthrax LF prot: 1; CCHFV vOTU inh: 7

How did COc1cc(OC)c(OC)cc1CNC(=O)c1ccc(S(=O)(=O)N2CCCCC2)cc1 do in these assays?
CCHFV vOTU inh: -4

Results for COc1cc(C=O)ccc1OCCSc1ccc(C)cc1 ?
3CLpro inhibitor: 1; BoNT-F LC inh: 2; Autofluor counter: 18295*; BoNT A protease: 3; Anthrax LF prot: -5; CCHFV vOTU inh: 3

What do the screens show for `CC(C)(O)C1=NOC(c2ccccc2)C1` (centres undefined)?
3CLpro inhibitor: -1; BoNT-F LC inh: 1; Autofluor counter: 16732*; BoNT A protease: 0; Anthrax LF prot: -3; CCHFV vOTU inh: -6

What do the screens show for `CN(C)S(=O)(=O)c1cccc(C(=O)NCCNC(=O)c2cccc(S(=O)(=O)N(C)C)c2)c1`?
3CLpro inhibitor: -6; BoNT-F LC inh: inconclusive; Autofluor counter: 4081; BoNT A protease: -4; Anthrax LF prot: 8; CCHFV vOTU inh: 10

Results for O=C(NCCc1ccccc1)c1cnc(Cl)c(Cl)c1 ?
3CLpro inhibitor: -1; BoNT-F LC inh: 5; Autofluor counter: 2953; BoNT A protease: 0; Anthrax LF prot: 35*; CCHFV vOTU inh: 8

How did COC(=O)C1CN(Cc2ccc(C)cc2)CCS(=O)(=O)N1Cc1cn(Cc2ccc(OC)cc2)nn1 (centres undefined) do in these assays?
CCHFV vOTU inh: 5

What do the screens show for `Cc1ccc(NC(=S)N/N=C/c2ccc([N+](=O)[O-])s2)cc1`?
3CLpro inhibitor: -3; BoNT-F LC inh: -2; Autofluor counter: 2722; BoNT A protease: 47*; Anthrax LF prot: 27; CCHFV vOTU inh: 21

What do the screens show for `CN1CCN(C2=C(Cl)C(=O)N(C3CCCCC3)C2=O)CC1`?
3CLpro inhibitor: 0; BoNT-F LC inh: -5; Autofluor counter: 8680; BoNT A protease: 11; Anthrax LF prot: 15; CCHFV vOTU inh: 7

What do the screens show for `COc1cc2c(cc1OC)CN(C(=O)CCCN1C(=O)c3ccccc3C1=O)CC2`?
3CLpro inhibitor: -2; BoNT-F LC inh: -2; Autofluor counter: 22299*; BoNT A protease: inconclusive; Anthrax LF prot: -2; CCHFV vOTU inh: 0

Results for CC1=C(C(=O)N(C(C)C)C(C)C)CC(CC(=O)NCCCCc2ccccc2)C(=O)N1Cc1ccc(F)cc1 (centres undefined) ?
BoNT-F LC inh: 0; Autofluor counter: 5452; BoNT A protease: 0; Anthrax LF prot: 0; CCHFV vOTU inh: 28
